These results are taken from PubChem BioAssay.

Assay [1] can be described thus: optical density shifts of acrAB sulA E. coli – strain DRC41, OD650, 48 h, E. coli filamentation inducer project, primary screen (AID 1152).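 Note: E. coli MC1000 strain DRC41 lacking acrAB efflux pump and sulA.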 The note with it: higher = more signal, called active from +8 up or from −8 down.
A short description of assay [2]: probe aLefty1 binding on compound microarray – biochemical, small-molecule microarray, 635/667 nm fluorescence, primary screen (AID 1153).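 Note: score merges spot fluorescence with signal-to-noise ratio from the scanned slide images.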 Particulars: higher = more signal.
Assay [3] is described as follows: plasmodial surface anion channel blockers, osmotic lysis – cell-based, P. falciparum Indochina, OD700, 1 h, primary screen (AID 1154). Particulars: P. falciparum Indochina infected RBC osmotic lysis, higher = more signal, called active from +8 up or from −8 down.
A short description of assay [4]: plasmodial surface anion channel blockers, osmotic lysis – cell-based, P. falciparum Indochina, OD700, 2 h, primary screen (AID 1155).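 Note: lysis reports solute entry through the parasite surface anion channel PSAC.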 Particulars: P. falciparum Indochina infected erythrocytes, higher = more signal, called active from +8 up or from −8 down.
Assay [5] in a line: changes in parasitized red cell lysis, either direction – P. falciparum Indochina, OD700, 3 h, PSAC antagonist project, primary screen (AID 1156). Particulars: P. falciparum-infected erythrocytes, osmotic lysis, higher = more signal, called active from +8 up or from −8 down.
Assay [6] is described as follows: plasmodial surface anion channel blockers, osmotic lysis – cell-based, P. falciparum Indochina, OD700, 18 h, primary screen (AID 1157). The note with it: P. falciparum Indochina infected erythrocytes, osmotic lysis OD700, 18 h; higher = more signal, called active from +8 up or from −8 down.
Assay [7] is described as follows: S6 kinase pathway phospho-S6 level changes – cell-based, A549, cytoblot, luminescence, serum-stimulated, primary screen (AID 1158).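 Note: serum-stimulated A549 lung adenocarcinoma cells; signal is phosphorylated S6 detected by cytoblot immunostaining with HRP secondary.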 The note with it: 5 h, higher = more signal.
The target of assay [8] is NADPH oxidase 2 (Homo sapiens) (UniProt P04839). Nature of the assay: compounds shifting NOX2 Amplex Red fluorescence – cell-based, HEK293-NOX2, PMA-stimulated, NOX inhibitor project, primary screen (AID 1159). Note: test concentration not given here. Particulars: 45 min, higher = more signal, called active from +8 up or from −8 down.
Chain of NADPH oxidase 2 (Homo sapiens) (P04839 whole entry, looked up): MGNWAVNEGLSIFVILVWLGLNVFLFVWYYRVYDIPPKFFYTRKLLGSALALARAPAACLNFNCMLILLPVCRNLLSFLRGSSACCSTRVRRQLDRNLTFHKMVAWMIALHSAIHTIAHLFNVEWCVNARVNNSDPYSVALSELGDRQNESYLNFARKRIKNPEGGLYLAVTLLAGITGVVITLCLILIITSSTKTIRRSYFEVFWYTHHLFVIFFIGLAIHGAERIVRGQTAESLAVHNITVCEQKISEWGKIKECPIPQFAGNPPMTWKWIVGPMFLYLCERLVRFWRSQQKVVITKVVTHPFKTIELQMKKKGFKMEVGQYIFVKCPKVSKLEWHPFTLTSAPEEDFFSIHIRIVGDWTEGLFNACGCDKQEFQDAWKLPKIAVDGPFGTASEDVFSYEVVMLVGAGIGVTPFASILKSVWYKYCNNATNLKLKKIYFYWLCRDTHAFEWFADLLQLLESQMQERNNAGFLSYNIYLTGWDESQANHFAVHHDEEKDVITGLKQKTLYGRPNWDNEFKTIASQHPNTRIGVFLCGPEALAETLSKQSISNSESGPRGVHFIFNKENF
Assay [9] concerns the target NADPH oxidase 4 (Homo sapiens) (UniProt Q9NPH5). The assay can be described thus: compounds shifting NOX4 Amplex Red fluorescence – cell-based, HEK293-NOX4, tetracycline-induced, NOX inhibitor project, primary screen (AID 1160). The note with it: HEK293-NOX4, Amplex Red H2O2 fluorescence, 45 min; higher = more signal, called active from +8 up or from −8 down.
In assay [10] the target is NADPH oxidase 5 (Homo sapiens) (UniProt Q96PH1). The assay can be described thus: compounds shifting NOX5 Amplex Red fluorescence – cell-based, HEK293-NOX5, NOX inhibitor project, primary screen (AID 1161). The note with it: HEK293-NOX5, ionomycin, 45 min, higher = more signal.
Chain of NADPH oxidase 5 (Homo sapiens) (Q96PH1 whole entry, looked up): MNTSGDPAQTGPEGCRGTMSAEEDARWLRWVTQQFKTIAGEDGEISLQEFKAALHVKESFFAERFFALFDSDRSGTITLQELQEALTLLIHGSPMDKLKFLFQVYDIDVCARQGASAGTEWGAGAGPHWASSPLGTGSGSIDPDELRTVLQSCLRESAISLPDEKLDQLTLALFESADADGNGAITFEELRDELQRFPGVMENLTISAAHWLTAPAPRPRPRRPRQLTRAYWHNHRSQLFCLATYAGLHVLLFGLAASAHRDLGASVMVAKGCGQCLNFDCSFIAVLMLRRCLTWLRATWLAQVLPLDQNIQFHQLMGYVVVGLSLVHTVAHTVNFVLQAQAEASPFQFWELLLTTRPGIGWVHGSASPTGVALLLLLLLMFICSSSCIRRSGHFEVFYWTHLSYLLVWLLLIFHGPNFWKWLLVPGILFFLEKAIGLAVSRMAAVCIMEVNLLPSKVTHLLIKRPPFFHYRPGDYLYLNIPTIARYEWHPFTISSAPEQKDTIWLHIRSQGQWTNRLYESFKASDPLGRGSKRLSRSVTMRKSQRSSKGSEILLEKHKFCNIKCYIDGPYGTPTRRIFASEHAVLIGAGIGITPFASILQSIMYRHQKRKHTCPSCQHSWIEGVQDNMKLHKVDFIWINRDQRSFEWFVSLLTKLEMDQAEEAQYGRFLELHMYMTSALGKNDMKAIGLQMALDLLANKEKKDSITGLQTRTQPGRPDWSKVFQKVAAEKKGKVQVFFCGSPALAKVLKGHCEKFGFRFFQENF
A short description of assay [11]: compound effects on lung adenocarcinoma cell viability – A549, calcein-AM fluorescence, 48 h, basal, profiling panel (AID 1162). Note: test concentration not given here. The note with it: higher = more signal.
A short description of assay [12]: compound effects on differentiated 3T3-L1 adipocyte viability – cell-based, 3T3-L1 adipocytes, calcein-AM fluorescence, 48 h, basal, profiling panel (AID 1163). Note: test concentration not given here. The note with it: 3T3-L1 adipocytes viability, higher = more signal.
Assay [13] is described as follows: compound effects on hepatocellular carcinoma cell viability – HepG2, calcein-AM fluorescence, 48 h, basal, profiling panel (AID 1164). Note: test concentration not given here. The note with it: higher = more signal.
Assay [14] in a line: compound effects on multiple myeloma cell viability – MM1S, calcein-AM fluorescence, 48 h, basal, profiling panel (AID 1165).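 Note: viability of MM1S multiple myeloma cells under basal unstimulated conditions; test concentration not given here.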 The note with it: higher = more signal.
A short description of assay [15]: calcein-AM signal in unstimulated myeloma cells – cell-based, calcein-AM fluorescence, 48 h, PK04 Diversity Set, profiling panel (AID 1166).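 Note: cells grown under basal conditions without added stimulus; test concentration not given here.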 The note with it: RPMI8226 myeloma viability, higher = more signal.
A short description of assay [16]: JC-1 mitochondrial signal, unstimulated HepG2 cells – cell-based, JC-1 fluorescence, 24 h, 100 nL compound, profiling panel (AID 1167). Note: test concentration not given here. The note with it: HepG2 mitochondrial potential, higher = more signal.
Assay [17] is described as follows: JC-1 mitochondrial signal, unstimulated adipocytes – cell-based, JC-1 fluorescence, 3T3-L1 adipocytes, 24 h, 100 nL compound, profiling panel (AID 1168). Note: test concentration not given here. Particulars: JC-1 mitochondrial fluorescence, higher = more signal, called active from +8 up or from −8 down.
The nature of assay [18]: JC-1 mitochondrial signal, unstimulated myeloma cells – cell-based, JC-1 fluorescence, RPMI8226, 24 h, 100 nL compound, profiling panel (AID 1169). Note: test concentration not given here. Particulars: JC-1 mitochondrial potential fluorescence, higher = more signal.
A short description of assay [19]: JC-1 mitochondrial signal, unstimulated MM1S myeloma – cell-based, JC-1 fluorescence, 24 h, 100 nL compound, profiling panel (AID 1170). Note: test concentration not given here. The note with it: MM1S mitochondrial potential, higher = more signal.
The nature of assay [20]: resazurin metabolic signal in A549 cells – cell-based, resazurin fluorescence, 24 h, PK04 Diversity Set, profiling panel (AID 1171). Note: test concentration not given here. Particulars: A549 viability, higher = more signal, called active from +8 up or from −8 down. (The colour change of resazurin is a common sign of viable cells or microbes.)

The source made the active and inactive calls.

Chain of NADPH oxidase 4 (Homo sapiens) (Q9NPH5 whole entry, looked up): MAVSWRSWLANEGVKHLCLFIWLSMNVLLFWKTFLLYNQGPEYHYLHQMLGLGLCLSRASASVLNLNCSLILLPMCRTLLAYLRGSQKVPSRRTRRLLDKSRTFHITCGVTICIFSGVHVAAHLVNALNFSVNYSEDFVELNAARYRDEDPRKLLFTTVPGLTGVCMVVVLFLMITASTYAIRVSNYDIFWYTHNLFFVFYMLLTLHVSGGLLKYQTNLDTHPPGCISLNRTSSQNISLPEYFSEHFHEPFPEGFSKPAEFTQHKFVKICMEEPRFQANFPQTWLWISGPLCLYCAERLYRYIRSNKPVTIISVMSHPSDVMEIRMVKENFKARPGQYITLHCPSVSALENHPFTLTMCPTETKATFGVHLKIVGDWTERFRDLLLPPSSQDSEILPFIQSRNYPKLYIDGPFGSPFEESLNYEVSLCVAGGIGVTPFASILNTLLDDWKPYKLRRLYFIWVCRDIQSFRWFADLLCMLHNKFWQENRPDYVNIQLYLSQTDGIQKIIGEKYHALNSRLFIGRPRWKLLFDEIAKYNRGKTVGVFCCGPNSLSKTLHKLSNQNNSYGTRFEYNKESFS

For the compound `COCCOC(=O)N1C(=O)[C@@]2(c3cc(C#CCCO)ccc31)[C@H](c1ccc(O)cc1)N1[C@H](c3ccccc3)[C@H](c3ccccc3)OC(=O)[C@H]1[C@@H]2C(=O)N1CCc2cc(OC)c(OC)cc2C1`, the z-score in assay [1] was -0.0188 (inactive); in assay [3], 1.22 (inactive); in assay [4], 0.141 (inactive); in assay [5] it was 0.203 (inactive); in assay [6], 0.286 (inactive); in assay [7], 0.212. The z-score in assay [8] is 0.611 (inactive); in [9], 0.522 (inactive); in assay [10], 1.02; in [11], 1.1; in assay [12], 0.462; in assay [13] it was 1.04. The z-score is 0.664 in assay [14]; 0.113 in [15]; 0.374 in [16]; 0.57 (inactive) in assay [17]; -0.253 in assay [18]; -0.602 in [19]. Moreover, the z-score in [20] was -0.0256 (inactive). Moreover, the composite z-score in assay [2] worked out at 0.469.
In the case of `CO[C@H]1O[C@H](CO)[C@@H](OC(=O)Nc2ccccc2)[C@@H]2OC(=O)[C@H](Cc3ccccc3)C/C=C/C[C@@H](Cc3ccccc3)C(=O)O[C@@H]12`, the z-score in assay [1] was 0.863 (inactive); in assay [3], 10.1 (active); in assay [4] it was 0.342 (inactive); in assay [5], -1.91 (inactive); in [6], -0.681 (inactive); in [7] it was 1.31. For the same compound, the z-score in assay [8] was -3.35 (inactive); in assay [9], -0.599 (inactive); in assay [10] it was -1.57; in assay [11] it was -0.152; in assay [12] it was 0.385; in assay [13], 0.358. For the same compound, the z-score in [14] was -1.22; in assay [15], -2.46; in [16] it was -0.928; in [17], 0.799 (inactive); in assay [18] it was -0.865; in assay [19] it was -1.45. For the same compound, the z-score in [20] was -2.94 (inactive). Also, the composite z-score in assay [2] was 0.302.
Regarding `C=CC(CO)NC(=O)OCC1c2ccccc2-c2ccccc21` (stereo not given), the z-score in assay [1] was -0.878 (inactive); in assay [3], -0.0039 (inactive); in assay [4], -0.124 (inactive); in assay [5], -1.03 (inactive); in assay [6], 0.182 (inactive); in assay [7] it was 0.078. In addition, the z-score in [8] was -0.385 (inactive); in assay [9], 0.0866 (inactive); in assay [10], 0.23; in assay [11], -0.454; in assay [12] it was 0.351; in assay [13], -0.479. Also, the z-score in assay [14] was -1.07; in [15], 0.0644; in assay [16], -0.692; in assay [17] it was 0.386 (inactive); in [18] it was 0.534; in assay [19], 0.128. The z-score in assay [20] is -0.62 (inactive). Moreover, the composite z-score in assay [2] was -0.188.
On to `O=C1c2ccccc2[C@](Cc2ccccc2I)(C(=O)O)[C@H](c2ccc(CO)cc2)N1Cc1ccccc1`, for which the z-score is 0.848 (inactive) in [1]; 4.42 (inactive) in [3]; -0.579 (inactive) in assay [4]; -0.144 (inactive) in assay [5]; -0.656 (inactive) in [6]; 1.25 in assay [7]. Moreover, the z-score is 0.516 (inactive) in assay [8]; 0.148 (inactive) in assay [9]; 1.71 in [10]; 1.48 in assay [11]; 0.431 in assay [12]; 1.04 in [13]. Also, the z-score is 0.295 in [14]; -1.66 in assay [15]; 0.275 in [16]; 0.0449 (inactive) in assay [17]; -0.601 in [18]; -0.349 in assay [19]. The z-score in [20] is -1.45 (inactive). The composite z-score in assay [2] is 0.223.
